Source: PubChem (National Center for Advancing Translational Sciences (NCATS))
Most compounds without a hit are left out; they make up all but 5.9% or so of the library.
RORgamma inh: ROR gamma (mouse) transcription inhibition; P51450; Drosophila S2 Gal4-RORgamma UAS-luciferase reporter, 20 h; Potency, µM (series often up to 53.6 µM), inactives show top-dose activity change, negative = inhibition, most hits filed as inhibitors; 5.4% of 310,000 active; further: on the % scale 0 is the no-effect control and ±100 the full control effect; nearly all actives have a fitted effect of over 60% in size
Target sequence (P51450 whole entry, looked up, the tested form may be a part): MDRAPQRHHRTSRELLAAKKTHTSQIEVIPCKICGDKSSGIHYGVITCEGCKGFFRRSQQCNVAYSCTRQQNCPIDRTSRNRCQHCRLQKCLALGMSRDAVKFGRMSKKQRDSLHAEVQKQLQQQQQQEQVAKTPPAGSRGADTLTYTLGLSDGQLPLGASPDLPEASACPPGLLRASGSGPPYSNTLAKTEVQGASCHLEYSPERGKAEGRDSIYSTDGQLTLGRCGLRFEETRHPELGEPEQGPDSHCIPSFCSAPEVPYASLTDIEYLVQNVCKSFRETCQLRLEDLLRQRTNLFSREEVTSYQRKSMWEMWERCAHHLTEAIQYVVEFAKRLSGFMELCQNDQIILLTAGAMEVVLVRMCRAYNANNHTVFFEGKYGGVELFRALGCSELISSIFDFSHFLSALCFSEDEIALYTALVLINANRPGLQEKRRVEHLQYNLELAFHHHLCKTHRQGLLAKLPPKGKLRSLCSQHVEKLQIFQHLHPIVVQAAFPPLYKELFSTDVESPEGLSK
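Stably transfected Drosophila Schneider cells are the test system, with ROR gamma fused to Gal4 and luciferase under UAS control; luminescence is read after 20 hr of 700 uM copper sulfate induction at ambient temperature.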
GLP1R ag: GLP-1 receptor (human) agonism. P43220. HEK293 GLP-1R CRE-luciferase, luminescence, 4-6 h; cells express a hypersensitive GLP-1R form. Potency, µM (titrated, usually from 45.6 µM), without a hit: at the highest dose activation, most hits filed as activators. 0.007% of 380,000 active; further: % of control where 0% means no effect
Gal4-VP16 FLuc: Gal4-VP16 reporter inhibition counter-screen. Drosophila S2 Gal4-VP16 UAS-luciferase, luminescence, 20 h. AID 2546. Potency, µM (highest dose often 53.6 µM), for the others: at the highest dose activity, negative = inhibition, most hits filed as inhibitors. 3.5% of 310,000 active;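 further: Gal4-VP16 expression switched on by copper sulfate through the metallothionein promoter; on the % scale 0 is the no-effect control and ±100 the full control effect; nearly all actives have a fitted effect of over 50% in size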
GLP-1R inv ag: inverse agonists of human GLP-1 receptor; 1.6% of 410,000 active; HEK293 GLP-1R CRE-luciferase, luminescence, 24 h; GLP-1R form is constitutively active; P43220; Potency, µM (highest dose often 38.3 µM), without a hit: top-dose activity change, negative = inhibition, usual class: inhibitors; further: on the % scale 0 is the no-effect control and ±100 the full control effect; nearly all actives have a fitted effect of over 55% in size
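Readout was luciferase luminescence, measured 12 min after detection reagent at room temperature. Beforehand, GLP-1R reporter HEK293 cells had sat 12 h, then received compounds for 24 hr at 37 deg C.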
HEK293 tox: cytotoxicity in counter-screen for GLP-1R inverse agonists; HEK293 cAMP-luciferase reporter cells, luminescence, 24 h; Potency, µM (doses to about 38.3 µM), inactives show at the highest dose activity change, negative = inhibition, most hits filed as inhibitors; 0.13% of 410,000 active;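 further: loss of luciferase light is scored as toxicity; on the % scale 0 is the no-effect control and ±100 the full control effect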
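Quantitative HTS format, 1536 wells, 200 cells/uL seeded. Compounds: 23 nL, 24 h, 37 °C. Detection: luciferase reagent, luminescence at 12 min RT; decreased signal taken as cytotoxic.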
Starred values were filed as active, the others as inactive; ? = inconclusive; / = no result shown; [ ] = remark or other dose. The call rests on the fitted dose curve; in most records, active means well fitted curve in the direction sought with a large enough effect; inconclusive means small, poorly fitted or top-dose-only effect, or another doubt; inactive means no such curve, though single readings can be large; an effect the other way counts as inactive or inconclusive. Potency means the concentration at half of the fitted maximal effect.

SMILES | RORgamma inh | GLP1R ag | Gal4-VP16 FLuc | GLP-1R inv ag | HEK293 tox
CC12CCC(C(=O)NNc3ccc([N+](=O)[O-])cc3)(CC1=O)C2(C)C (configuration not stated) | 16.3% | -8.1% | -4.1% | 8.91µM* | 10.5%
O=C1NC(=S)SC1=Cc1cccs1 | / | -1.0% | / | ? | ?
CC(C)C[C@H](NC(=O)c1nc[nH]c1C(=O)N1CCc2ccccc2C1)C(=O)OCc1ccccc1 | ? | -0.9% | ? | ? | -5.4%
CCOC(=O)C1=C(c2ccccc2)NC(=S)NC1c1cccc([N+](=O)[O-])c1 (configuration not stated) | ? | 0.6% | ? | -3.8% | -1.8%
O=C(Nc1nnc(-c2ccco2)o1)c1ccc(N2C(=O)CCC2=O)cc1 | 11.2µM* | 1.1% | ? | 6.7% | 7.7%
Cc1cc(NC(=O)CCCN2C(=O)/C(=C\c3cccs3)SC2=S)no1 | -43.8% | -1.0% | 12.6µM* | 18.4% | 7.8%
Clc1ccc(C2=NNC(=NCc3ccccc3)SC2)cc1 | 5.01µM* | 9.3% | ? | ? | -3.0%
O=C(/C=C/c1ccccc1)c1ccc(NC2=NCCCS2)cc1 | ? | -41.8% | ? | ? | ?
O=C(NC(=S)Nc1cccc2cnccc12)c1ccccc1 | 10µM* | -4.2% | ? | ? | 1.4%
COc1cccc(/C=N/Nc2ccnc(=O)[nH]2)c1O | 3.98µM* | 8.1% | 8.91µM* | ? | 35.5%
O=C(CN1CCN(C(=O)c2ccccc2)CC1)Nc1ncc(Br)cc1Br | -0.7% | -8.2% | 5.0% | -3.7% | -1.4%
CCCCCCCCCCCCCCC[C@@H](O)[C@H](CO)NC(=O)CCCCCCC | -3.6% | / | -1.3% | / | /
Cc1cc(-c2nnc(SCC(=O)Nc3nc(-c4ccc(Cl)cc4)cs3)o2)no1 | 14.1µM* | -3.4% | ? | -6.3% | -18.5%
O=C(NC(=S)NCCc1ccccc1)c1ccccc1 | 5.62µM* | 4.2% | ? | -13.0% | ?
Cc1ccccc1C(=O)NC(=S)N(CCO)Cc1ccccc1 | 2µM* | -0.5% | 2.82µM* | -16.1% | ?
CN1CCN(C(CNC(=O)C(=O)Nc2ccccc2C#N)c2ccc3c(c2)OCO3)CC1 (configuration not stated) | / | / | / | -67.7% | -26.4%
CCOC(=O)/C(C#N)=C/c1ccc(-c2ccc(C)cc2)o1 | / | / | / | 2.2% | 62.0%
Cc1ccc(NC(=S)N/N=C/c2c(C)[nH]c3ccccc23)cc1 | 2µM* | 15.0% | 3.98µM* | ? | ?
Cc1cc(NCc2ccccn2)nc2ccccc12 | ? | 0.7% | 16.7% | 0.3% | -12.5%
C1=C(CCNc2ncnc3c2[nH]c2ccccc23)CCCC1 | 7.94µM* | -6.5% | 0.708µM* | 4.47µM* | -35.7%
Cc1nn(-c2ccccc2)c(C)c1C(=O)Nc1nnc(-c2ccco2)o1 | 0.355µM* | -14.0% | -16.6%[0.365 µM] | 0.0% | ?
CC(NC(=O)Cc1cc(F)cc(F)c1)C(=O)NC(C(=O)OC(C)(C)C)c1ccccc1 (configuration not stated) | ? | / | 9.3% | / | /
C1=CCN(c2nc(N3CCOCC3)nc(N3CCCc4ccccc43)n2)CC1 | / | 7.2% | / | 11.2µM* | 0.8%
COc1ccc(-c2nnc3n2N=C(c2cc(OC)ccc2OC)CS3)c(OC)c1 | -10.3% | / | -0.4% | / | /
COc1ccc(Cl)cc1NC(=O)CN(C)C(=O)c1cc2c(F)cccc2s1 | / | -3.7% | / | ? | -22.9%
SMILES | RORgamma inh | GLP1R ag | Gal4-VP16 FLuc | GLP-1R inv ag | HEK293 tox
CCOC(=O)c1c(NC(=O)c2ccco2)sc2c1CCCC2 | 0.1% | -4.2% | -4.1% | 3.8% | 1.1%
CC(=NNC(=O)c1ccncc1)c1ccccc1Cl | / | 5.4% | / | 7.9% | -8.6%
CCc1ccc(NC(=S)N2CCC(NC(=O)c3ccccc3OC)CC2)cc1 | 10µM* | 9.6% | -7.8% | -21.9% | ?
O=C(N/N=C/c1cc(Cl)cc([N+](=O)[O-])c1O)c1ccccc1NS(=O)(=O)c1cccs1 | 2.82µM* | -7.8% | 10µM* | 9.1% | -5.4%
CCCCc1oc2ccc(NS(C)(=O)=O)cc2c1C(=O)c1ccc(OCCCN(CCCC)CCCC)cc1 | / | -0.6% | / | / | /
CC(CCN1CCOCC1)c1ccccc1 (configuration not stated) | 15.0% | 2.0% | 1.2% | 4.3% | -8.7%
Cc1nn(C(=O)COc2ccccc2)c(C)c1Sc1ccccc1 | / | / | / | 5.3% | 0.7%
CCOc1ccccc1Nc1nc(N)nc(CN(C)C2CCCCC2)n1 | 11.2µM* | 2.1% | -9.4% | -10.6% | -16.4%
O=S(=O)(CC(CN1CCCC1)N1CCCC1)c1ccc2ccccc2c1 (configuration not stated) | ? | -3.5% | 11.2µM* | 0.0% | -38.2%
N#C/C(=C/c1ccccc1[N+](=O)[O-])c1nnc2n1CCCCC2 | -6.5% | -3.2% | -4.5% | -3.6% | -24.7%
C=CCNC(=S)N(Cc1ccccc1)Cc1ccc(F)cc1 | 17.8µM* | 8.2% | -28.2% | ? | -11.9%
COc1ccc(CCC(C)NCc2ccc(Cl)c(Cl)c2)cc1 (configuration not stated) | / | 27.9% | / | ? | -9.1%
CCCCn1c(NC(=S)Nc2ccccc2)nc2ccccc21 | 1µM* | 21.0% | 1.41µM* | -26.7% | 0.2%
CCOc1ccc(NC(=S)N(CC)Cc2ccccc2)cc1 | 14.1µM* | / | 0.4% | / | /
CCCOC1CCCN(C(=O)c2ccc(OC3CCN(C(=O)COC)CC3)cc2)C1 (configuration not stated) | 26.2% | -5.6% | -3.4% | 11.2µM* | 10µM*
COc1ccc(-n2cc(-c3ccccc3)c3c(NC4CCCC4)ncnc32)cc1 | / | / | / | 1.78µM* | 1.3%
Cc1ccc(-n2c(C)nc3c(cnn3-c3ccc(F)cc3)c2=O)cc1C | ? | -14.1% | 6.31µM* | -25.1% | -2.2%
Cc1ccc(NC(=O)NCc2cccn2C)cc1C | 16.6% | 20.9% | 24.8% | -13.7% | 4.0%
Nc1ncnc(Sc2ncccn2)c1[N+](=O)[O-] | 3.98µM* | -5.4% | 7.08µM* | ? | 11.2µM*
CCCn1c(=S)[nH]c2cc(C(=O)N3CCCC(C(=O)OCC)C3)ccc2c1=O (configuration not stated) | 11.2µM* | 0.9% | ? | 0.0% | 20.3%
CCOC(=O)c1[nH]c(C)c(CCC(=O)N2CCN(c3ccc(OC)cc3)CC2)c1C | / | / | / | 4.6% | 4.7%
CC12CCC(c3n[nH]c(=S)nc31)C2(C)C (configuration not stated) | 12.6µM* | 0.8% | ? | -20.5% | ?
O=C(/C=C/c1ccccc1Cl)c1ccc(O)cc1 | 10µM* | -3.8% | ? | ? | -20.9%
Cn1cccc1CC(=O)NNC(=S)Nc1ccc(Cl)cc1Cl | ? | -3.6% | ? | 14.6% | 10.2%
COc1cccc(NC(=O)C(C)C)c1 | / | 2.6% | / | 7.4% | -5.0%
Cc1cccc(Cn2nc(C)n3c(cc4cc(C)ccc43)c2=O)c1 | / | / | / | 14.2% | 5.3%
